Laboratory results published in PubChem BioAssay AID651710 (Broad Institute, 2012).
The campaign covered roughly 360,000 compounds. About 1,600 (0.44%) were called active. Many of the other results were omitted from the sample, so actives are more common in it than they were. A number with no mark means an inactive call.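 How the source made its calls: active means every replicate showing at least 50% inhibition; inconclusive means mean inhibition at least 50% but not in every replicate; inactive means the rest.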

Target: DNA repair protein RAD52 homolog (Homo sapiens) (UniProt P43351)
Sequence (P43351 whole entry, looked up): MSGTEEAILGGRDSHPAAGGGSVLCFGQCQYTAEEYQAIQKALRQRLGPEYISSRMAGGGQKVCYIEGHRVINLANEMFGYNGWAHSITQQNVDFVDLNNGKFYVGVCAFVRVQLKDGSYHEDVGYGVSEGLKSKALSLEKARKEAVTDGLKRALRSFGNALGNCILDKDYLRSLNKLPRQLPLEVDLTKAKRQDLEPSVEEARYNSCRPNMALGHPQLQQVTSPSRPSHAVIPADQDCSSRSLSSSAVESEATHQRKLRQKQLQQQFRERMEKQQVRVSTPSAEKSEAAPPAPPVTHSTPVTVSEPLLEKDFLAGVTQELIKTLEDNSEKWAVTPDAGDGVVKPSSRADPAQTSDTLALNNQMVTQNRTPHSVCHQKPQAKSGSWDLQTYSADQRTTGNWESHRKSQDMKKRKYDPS
Assay: RAD52 DNA annealing inhibitors, primary screen, biochemical, FRET, single point, set 2 (AID 651710)
Details: recombinant RAD52 DNA annealing, FRET fluorescence; at 18.7 µM; hits give high values

SMILES | inhibition
CN(C)C(=O)C[C@@H]1C[C@H]2c3cc(NC(=O)Nc4ccccc4F)ccc3O[C@H]2[C@@H](CO)O1 | -10%
Cc1occc1C(=O)N/N=C/c1ccc(-c2cccc([N+](=O)[O-])c2)o1 | -14%
COc1ccc2c3c([nH]c2c1)[C@H](CO)N(C(=O)c1ccncc1)CC31CCN(C(=O)c2ccncc2)CC1 | 2.16%
CN1CCC(CN)(N2CCN(c3ccccc3)CC2)CC1 | 83.9% (active)
COCC(=O)NC[C@@H]1[C@@H](c2ccc(C3=CCCC3)cc2)[C@@H](CO)N1C(C)=O | 2.17%
Cc1cc(C)n(-c2nnc(N3CCN(c4ccccc4)CC3)nn2)n1 | -6.3%
COc1ccc(S(=O)(=O)N(C)CC(=O)N2CCCC2)cc1 | -9.04%
O=C(C[C@@H]1C[C@@H]2c3cc(NC(=O)Nc4ccccc4F)ccc3O[C@@H]2[C@H](CO)O1)NCCc1ccccc1 | 2.98%
CCC(=O)Nc1ccc2c(c1)C(=O)N(C)[C@@H]1CC[C@@H](CC(=O)NCCc3ccccc3)O[C@H]1CO2 | -0.75%
C[C@H]1CN([C@@H](C)CO)C(=O)Cc2cc(NC(=O)Nc3ccc(F)cc3)ccc2O[C@@H]1CN(C)C(=O)NC1CCCCC1 | -2.6%
O=C(/C=C/c1cn(-c2ccccc2)nc1-c1ccc2c(c1)OCCO2)NCCCN1CCOCC1 | 50.5% (active)
C[C@@H]1CN([C@@H](C)CO)C(=O)c2cc(NC(=O)Nc3ccccc3)ccc2O[C@@H]1CN(C)Cc1ccccc1 | 8.18%
C[C@H](O)C#Cc1ccc([C@@H]2[C@H](CO)N3CCCCN(CC4CC4)C[C@@H]23)cc1 | 8.98%
N#Cc1ccc(-c2ccc([C@@H]3[C@H]4CNC[C@@H]3N4Cc3cc(F)ccc3F)cc2)cc1 | 69% (active)
COCC#Cc1cnc2c(c1)C(=O)N([C@H](C)CO)C[C@H](C)[C@@H](CN(C)C(=O)Nc1cc(F)ccc1F)O2 | -15.1%
CN(C)CC(=O)N1[C@H](CO)[C@@H](c2ccc(-c3cccc(C(=O)N(C)C)c3)cc2)[C@@H]1C#N | -31.9%
CCS(=O)(=O)N1CCC(N2CCN(c3ccccc3)CC2)CC1 | -13%
C[C@@H]1CN([C@H](C)CO)C(=O)c2cc(-c3ccc(C#N)cc3)cnc2O[C@@H]1CN(C)C(=O)Nc1ccccc1 | 4.39%
CCCC(=O)Nc1ccc2c(c1)C(=O)N(C)C[C@H](OC)[C@@H](C)CN[C@H](C)CO2 | -5.47%
